Data published in PubChem BioAssay (NCATS).
Inconclusive results are not listed. Activity calls are given as the source filed them. The call rests on the fitted dose curve; in most records, active means well fitted cell-killing curve with a large enough effect; inconclusive means small, poorly fitted or top-dose-only effect, or effect the other way; inactive means no such curve, though single readings can be large or run the other way.
On the % scale 0 is the no-effect control and ±100 the full control effect; potency means the concentration at half of the fitted maximal effect.

Test: qHTS of pediatric cancer cell lines to identify multiple opportunities for drug repurposing: Confirmatory screen for OHS-50 cells (AID 1347128);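 further: compound exposure lasted 48 h at 37 degrees C; nearly all actives have a fitted effect of over 55% in size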
Conditions: OHS-50 osteosarcoma cells viability; series mostly up to 45.9 µM; activity change, negative = cytotoxic: at the top concentration
Source text: Drug repurposing or repositioning has been offered as a strategy for drug development in oncology programs. This approach has special potential for childhood cancers and other rare or orphan diseases, where the expected return on new drug development has been a disincentive to pharmaceuticals.
In this project we exploit the poly-pharmacology of drugs to discover new indications via phenotypic screening of a panel of 19 well-characterized cell lines derived from solid tumors seen in children and adolescents. The goal is to identify approved drugs with previously unrecognized anticancer properties that has the potential to reveal new mechanisms and biological processes involved in carcinogenesis or drug resistance. We employed a titration-based paradigm (quantitative high-throughput screening or qHTS), where all compounds were tested at multiple concentrations for their effect on cell viability. Concentration-response curves (CRCs) were derived directly from the primary screen, and both potency and efficacy values were used to identify compounds with robust bioactivity profiles. We screened the NIH Chemical Genomics Center (NCGC) Pharmaceutical Collection (NPC) and Mechanism Interrogation Plate (MIPE) small molecule collections of approved and investigational compounds against these cell lines; and measured metabolically active cells after 48 hours of compound treatment as a proxy for cell viability.
Assay Submitter: Nathalia J. Martinez, National Center for Advancing Translational Sciences, National Institutes of Health, Rockville, MD, USA; email: natalia.martinez@nih.gov
[1] Shen, M et al. Quantitative high-throughput phenotypic screening of pediatric cancer cell lines identifies multiple opportunities for drug repurposing. Oncotarget 2017 Dec 19;9(4):4758-4772. PMID 29435139.
The cells were obtained from University of North Carolina (UNC), Pediatric Preclinical Testing Program (PPT), and Coriell Institute (CI).
qHTS cell viability assay:
Cells were assayed in growth media at a density of 500-1,000 cells/well. Five microliters of cells were dispensed into 1,536-well, white, solid-bottom, TC-treated plates (Greiner Bio One) using a multidrop dispenser and incubated at 37 degrees C, 5% CO2, under a humidified atmosphere for 5 hours. Twenty-three nanoliters of compounds and controls (neutral control DMSO or positive control bortezomib at final concentration of 2.3 µM) were subsequently transferred by Kalypsys pintool. For primary screens, the MIPE collection was tested at 11-point dilutions (final concentrations range from 0.78 nM to 46 µM) and the NPC collection at 8-point dilutions (final concentrations range from 0.59 nM to 46 µM). Compounds tested in follow-up screens were assayed at 11-point dilutions. Cells were incubated for 48 hours, followed by addition of 3 µL of CellTiter-Glo (Promega). After a 15 min incubation at room temperature, samples were analyzed for luminescence intensity using a ViewLux High-throughput CCD imager equipped with clear filters.
In the case of `COc1ccc(-c2cc3c(C)nc(N)nc3n(C3CCC(OCCO)CC3)c2=O)cn1` (stereo not given), the “activity change, negative = cytotoxic” value is reported as 4.99% (inactive). For `COc1c(OCCCN2CCOCC2)ccc2c3n(c(=NC(=O)c4cnc(N)nc4)nc12)CCN3`, the Potency was 2.29 µM (active). With `Cc1[nH]c2ccccc2c1CCNCc1ccc(C=CC(=O)NO)cc1` the Potency was 0.293 µM (active). With `Cc1cn(-c2cc(NC(=O)c3ccc(C)c(Nc4nccc(-c5cccnc5)n4)c3)cc(C(F)(F)F)c2)cn1` the Potency was 18.5 µM (active). For `CCS(=O)(=O)c1cccc(-c2cc(C(=O)NC3CCN(C)CC3)c(C)c3[nH]c4ncc(C)cc4c23)c1`, the Potency was 1.85 µM (active). In the case of `CN(C)Cc1c(C(=O)NCCOc2ccc(C(=O)NO)cc2)oc2ccccc12`, the Potency is reported as 1.65 µM (active). In the case of `Cc1[nH]nc2ccc(-c3cncc(OC[C@@H](N)Cc4ccccc4)c3)cc12`, the Potency is reported as 4.65 µM (active). For `Nc1ncnc2c1c(-c1cnc3[nH]ccc3c1)nn2C1CCCC1`, the Potency was 1.85 µM (active). In the case of `CC(C)(C)c1cc(NC(=O)Nc2ccc(-c3cn4c(n3)sc3cc(OCCN5CCOCC5)ccc34)cc2)no1`, the Potency is reported as 16.5 µM (active). With `COC(=O)Nc1nc2ccc(C(=O)c3ccc(F)cc3)cc2[nH]1` the Potency was 2.61 µM (active). In the case of `O=C(Nc1cn[nH]c1-c1nc2ccc(CN3CCOCC3)cc2[nH]1)NC1CC1`, the “activity change, negative = cytotoxic” value is reported as 15% (inactive). For `CC1(C)OC2=C(C(=O)c3ccccc3C2=O)[C@H](NCc2ccccc2)[C@H]1O`, the Potency was 7.37 µM (active). In the case of `C[C@@H](Oc1cc(-n2cnc3ccc(CN4CCN(C)CC4)cc32)sc1C(N)=O)c1ccccc1C(F)(F)F`, the Potency is reported as 0.0759 µM (active). With `CC=CC1=C(C(=O)O)N2C(=O)[C@H](NC(=O)[C@H](N)c3ccc(O)cc3)[C@@H]2SC1` the “activity change, negative = cytotoxic” value was 6.07% (inactive). With `CNC(=O)c1c(F)cccc1Nc1nc(Nc2cc3c(cc2OC)CCN3C(=O)CN(C)C)nc2[nH]ccc12` the Potency was 16.5 µM (active). In the case of `Cc1cn2c(-c3cn[nH]c3)cnc2c(Nc2ccc(C(=O)N3CCNCC3)cc2F)n1`, the Potency is reported as 16.5 µM (active). In the case of `COc1ccc(OC)c(-c2nnc3ccc(-c4ccc(OC)c(O[C@@H]5CCOC5)c4)nn23)c1`, the Potency is reported as 6.57 µM (active). With `CC(C)c1nn(-c2c(Cl)cccc2Cl)c2nc(Cc3ccc(OCCO)cc3)[nH]c(=O)c12` the Potency was 0.104 µM (active). With `O=C(Nc1cc(C(F)(F)F)cc(C(F)(F)F)c1)c1cc(Cl)ccc1O` the Potency was 0.928 µM (active). With `Cc1ccc(C(=O)Nc2cccc(C(F)(F)F)c2)cc1-c1ccc2nc(NCCN3CCOCC3)ncc2c1` the Potency was 8.27 µM (active). With `CC(C)c1cc(-c2n[nH]c(=O)n2-c2ccc3c(ccn3C)c2)c(O)cc1O` the “activity change, negative = cytotoxic” value was 8.66% (inactive). For `CC(=O)OCC(=O)[C@@]1(O)[C@H](C)C[C@H]2[C@@H]3C=C(C)C4=Cc5c(cnn5-c5ccccc5)C[C@]4(C)[C@@H]3[C@@H](O)C[C@@]21C`, the Potency was 16.5 µM (active). For `C#Cc1cccc(Nc2ncnc3cc(OC)c(OCCCCCCC(=O)NO)cc23)c1`, the Potency was 2.4 µM (active). In the case of `CCC1=C[C@@H]2CN(C1)Cc1c([nH]c3ccccc13)[C@@](C(=O)OC)(c1cc3c(cc1OC)N(C)[C@@H]1[C@@](O)(C(=O)OC)[C@H](OC(C)=O)[C@]4(CC)C=CCN5CC[C@]31[C@@H]54)C2`, the Potency is reported as 11.7 µM (active). In the case of `Cc1ccc(-c2ncn(-c3ccc(Nc4nccc(-c5cccc(N6CCOCC6)c5)n4)cc3)n2)cn1`, the Potency is reported as 0.537 µM (active). With `CN(c1ncccc1CNc1nc(Nc2ccc3c(c2)CC(=O)N3)ncc1C(F)(F)F)S(C)(=O)=O` the Potency was 5.85 µM (active). For `Cc1cc(N2CCOCC2)cc2[nH]c(-c3c(NC[C@@H](O)c4cccc(Cl)c4)cc[nH]c3=O)nc12`, the Potency was 3.29 µM (active). For `C=CC(=O)Nc1cccc(Oc2nc(Nc3ccc(N4CCN(C)CC4)cc3)ncc2Cl)c1`, the Potency was 5.22 µM (active). For `C[C@@H](Oc1cc(-c2cnn(C3CCNCC3)c2)cnc1N)c1c(Cl)ccc(F)c1Cl`, the Potency was 14.7 µM (active). In the case of `C=CCn1c(=O)c2cnc(Nc3ccc(N4CCN(C)CC4)cc3)nc2n1-c1cccc(C(C)(C)O)n1`, the Potency is reported as 1.04 µM (active). In the case of `Cc1ccc(C(=O)Nc2ccc(CN3CCN(C)CC3)c(C(F)(F)F)c2)cc1C#Cc1cnc2cccnn12`, the “activity change, negative = cytotoxic” value is reported as -61.3% (inactive). In the case of `CC1(C)CCC(c2ccc(Cl)cc2)=C(CN2CCN(c3ccc(C(=O)NS(=O)(=O)c4ccc(N[C@H](CCN5CCOCC5)CSc5ccccc5)c(S(=O)(=O)C(F)(F)F)c4)cc3)CC2)C1`, the “activity change, negative = cytotoxic” value is reported as 12.5% (inactive). For `O=C(NC1CCNCC1)c1[nH]ncc1NC(=O)c1c(Cl)cccc1Cl`, the Potency was 2.4 µM (active). With `CCOc1cc2ncc(C#N)c(Nc3ccc(F)c(Cl)c3)c2cc1NC(=O)C=CCN(C)C` the Potency was 0.147 µM (active). In the case of `CC(C)CC(=O)Nc1n[nH]c2c1CN(C(=O)C1CCN(C)CC1)C2(C)C`, the Potency is reported as 5.85 µM (active). With `Cn1c2ccccc2c2c3c(c4c5ccccc5n(CCC#N)c4c21)CNC3=O` the Potency was 11.7 µM (active). For `COCCn1c2c([n+](Cc3cnccn3)c1C)C(=O)c1ccccc1C2=O`, the Potency was 0.0052 µM (active). For `CCCCc1nc2cc(C=CC(=O)NO)ccc2n1CCN(CC)CC`, the Potency was 2.93 µM (active). With `CN1CCN(c2cc(C(=O)Nc3ccc4c(c3)-c3c(c(C(N)=O)nn3-c3ccc(F)cc3)CC4)c(Cl)cn2)CC1` the Potency was 23.3 µM (active). For `CC(C)[C@H](C(=O)Nc1ccc(C(=O)NO)cc1)c1ccccc1`, the Potency was 2.33 µM (active).
